Assay outcomes: PubChem BioAssay, National Center for Advancing Translational Sciences (NCATS)
The list is not random: actives were taken first. Their share in the collection is about 7.4%.
ELG1 genotoxic – induces genotoxicity in HEK293T cells with luciferase-tagged ELG1; HEK293T ELG1-luciferase reporter, luminescence, 16 h; Potency, µM (series often up to 46 µM), without a hit: at the highest dose activity change, positive = activation, hits mostly activators; actives 1.3% (n = 330,000); further: % of control where 0% means no effect; nearly all actives have a fitted effect of over 60% in size
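Reporter readout depends on ELG1 protein level, which increases with genetic stress. After 16 hr compound exposure at 37 °C, luciferase activity was quantified using ONE-Glo.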
SMN2 splice enh – enhancers of SMN2 splice variant expression; HEK293 SMN2-luciferase splicing reporter, luminescence, 30-36 h; AID 1458; Potency, µM (series often up to 46.1 µM), inactives show at the top dose activity change, positive = activation, usual class: activators; actives 2.8% (n = 210,000); further: % of control where 0% means no effect; nearly all actives have a fitted effect of over 55% in size
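HEK293 cells carry an SMN2 minigene-luciferase reporter in which exon 7 inclusion puts luciferase in frame. Cells were seeded at 2000 cells/well, attached for 10-12 hours, then exposed to compounds for 30-36 hours at 37C before ONE-Glo luminescence.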
NPC1 promoter act – NPC1 promoter activation; actives 2.4% (n = 320,000); Huh7 NPC1 promoter luciferase reporter, 24 h; Potency, µM (highest dose often 9.22 µM), for the others: at the top dose activation, most hits filed as activators; further: % of control where 0% means no effect; nearly all actives have a fitted effect of over 60% in size
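Cells: Huh7 expressing luciferase under the NPC1 promoter, 1500/well. Seeded 2 h, compound added, incubated 24 h at 37 °C. Luciferase reagent, 10 min ambient, then luminescence.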
FLuc modulator – firefly luciferase modulation, counter-screen for miR-21 project | purified FLuc, Km substrates, luminescence inhibition | Potency, µM (titrated, usually from 57.5 µM), for inactives: top-dose activity change, negative = inhibition, most hits filed as inhibitors | actives 6.9% (n = 360,000) | AID 588342;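 further: plate controls were vehicle for no effect and reference inhibitor for full effect; nearly all actives have a fitted effect of over 55% in size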
Target sequence (P08659 whole entry, looked up): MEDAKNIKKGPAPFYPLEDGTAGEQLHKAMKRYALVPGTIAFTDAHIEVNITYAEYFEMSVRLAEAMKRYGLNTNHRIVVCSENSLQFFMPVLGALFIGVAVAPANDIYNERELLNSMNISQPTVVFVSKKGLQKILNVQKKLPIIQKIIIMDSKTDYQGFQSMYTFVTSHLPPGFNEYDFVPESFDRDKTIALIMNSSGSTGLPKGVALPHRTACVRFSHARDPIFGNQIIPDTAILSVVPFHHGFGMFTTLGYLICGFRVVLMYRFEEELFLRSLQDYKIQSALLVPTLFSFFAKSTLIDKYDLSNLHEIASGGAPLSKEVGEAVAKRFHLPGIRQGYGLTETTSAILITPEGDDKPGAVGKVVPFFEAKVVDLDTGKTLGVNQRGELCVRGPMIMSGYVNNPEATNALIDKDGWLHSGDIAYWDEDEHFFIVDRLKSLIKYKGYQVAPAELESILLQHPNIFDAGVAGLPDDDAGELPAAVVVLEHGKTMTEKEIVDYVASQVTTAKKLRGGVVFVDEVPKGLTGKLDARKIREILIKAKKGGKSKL
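Biochemical qHTS of compounds, final roughly 60 µM downward over six points, against 10 nM purified firefly luciferase using Km concentrations of substrates (10 uM D-luciferin, 10 uM ATP) in Tris acetate pH 7.5 buffer; luminescence output.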
Rab9 prom act – activators of Rab9 promoter; Huh7 Rab9 promoter-luciferase reporter, luminescence, 24 h; Potency, µM (top dose mostly 9.22 µM), for inactives: top-dose activation, negative = inhibition, hits mostly activators; actives 2.8% (n = 320,000); AID 485297; further: % of control where 0% means no effect; nearly all actives have a fitted effect of over 60% in size
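Huh7 cells stably carrying Rab9 promoter–luciferase reporter, plated 1500 cells/well, compound added after 2 h and incubated 24 h at 37 °C; luciferase luminescence then read after 10 min with detection reagent.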
Starred values were filed as active, the others as inactive; [ ] = dose if it differs, or a comment. The call rests on the fitted dose curve; in most records, active means well fitted curve in the direction sought with a large enough effect; inconclusive means small, poorly fitted or top-dose-only effect, or another doubt; inactive means no such curve, though single readings can be large; an effect the other way counts as inactive or inconclusive. Potency means the concentration at half of the fitted maximal effect.

How did N#CCCN/N=C(\Cc1nc2ccccc2[nH]1)c1ccccc1 do in these assays?
ELG1 genotoxic: 14%; SMN2 splice enh: 21%; NPC1 promoter act: 2%; FLuc modulator: inconclusive; Rab9 prom act: 8%

What do the screens show for `Nc1n[nH]c(N)c1N=Nc1ccc(Cl)cc1Cl`?
ELG1 genotoxic: inconclusive; NPC1 promoter act: 17%; FLuc modulator: 13µM*; Rab9 prom act: 3%

Results for CNS(=O)(=O)c1cccc(C(=O)OCC(=O)Nc2ccc(N3CCCCC3)cc2)c1 ?
ELG1 genotoxic: 0%; SMN2 splice enh: 22%; NPC1 promoter act: 4%; FLuc modulator: inconclusive; Rab9 prom act: inconclusive

Results for COc1ccc(NC(=O)c2ccc(COc3ccccc3)o2)c(OC)c1 ?
ELG1 genotoxic: -3%; NPC1 promoter act: -2%; FLuc modulator: -8%; Rab9 prom act: -3%

How did CN(C)CCCNC(=O)c1ccc(Cl)c(S(=O)(=O)N(C)c2ccccc2)c1 do in these assays?
ELG1 genotoxic: 4%; SMN2 splice enh: 4%; NPC1 promoter act: 7%; FLuc modulator: 1%; Rab9 prom act: -2%

Results for Cc1c(Nc2ncccc2C(=O)O)cccc1C(F)(F)F ?
ELG1 genotoxic: inconclusive; SMN2 splice enh: -5%; NPC1 promoter act: 0%; FLuc modulator: 19µM*; Rab9 prom act: 10%

Results for COc1ccc(CNc2oc(-c3ccccc3)nc2C#N)cc1 ?
ELG1 genotoxic: inconclusive; SMN2 splice enh: 7%; NPC1 promoter act: 10%; FLuc modulator: inconclusive; Rab9 prom act: 13%

How did CN(C)S(=O)(=O)c1cccc(C(=O)Nc2ccc(Cl)cn2)c1 do in these assays?
ELG1 genotoxic: inconclusive; SMN2 splice enh: 6%; NPC1 promoter act: inconclusive; FLuc modulator: 13µM*; Rab9 prom act: inconclusive

How did Cc1cccc(Nc2nnc(SCC(=O)NC3CCCc4ccccc43)s2)c1 (stereo not given) do in these assays?
ELG1 genotoxic: -8%; SMN2 splice enh: -36%; NPC1 promoter act: -6%; FLuc modulator: 6µM*; Rab9 prom act: -2%

What do the screens show for `CCOC(=O)C1C(c2ccc(C(=O)O)cc2)NC(=O)NC1(O)C(F)(F)F` (stereo not given)?
ELG1 genotoxic: 1%; NPC1 promoter act: -4%; FLuc modulator: 2%; Rab9 prom act: -6%

What do the screens show for `C=CCn1c(C)nc2c(sc3nc4c(cc32)COC(C)(C)C4)c1=O`?
ELG1 genotoxic: inconclusive; NPC1 promoter act: 1.8µM*; FLuc modulator: 11µM*; Rab9 prom act: 2µM*

Results for C/C(=N/Nc1nc(-c2ccccc2)cc(-c2ccccc2)n1)c1ccc(N)cc1 ?
ELG1 genotoxic: -4%; SMN2 splice enh: inconclusive; NPC1 promoter act: 0%; FLuc modulator: 5.4µM*; Rab9 prom act: -9%

What do the screens show for `COc1cccc(/C=N/NC(=O)c2cc3c(OC)c(OC)ccc3[nH]2)c1OC`?
ELG1 genotoxic: 4%; SMN2 splice enh: inconclusive; NPC1 promoter act: -16%; FLuc modulator: 11µM*; Rab9 prom act: -12%

Results for Cc1cc2cc(CCNC(=O)c3cccs3)c(=O)[nH]c2cc1C ?
ELG1 genotoxic: inconclusive; SMN2 splice enh: 13µM*; NPC1 promoter act: 2.8µM*; FLuc modulator: 13µM*; Rab9 prom act: 3.2µM*

How did Cc1c(/C(O)=C2/C(=O)C(=O)N(CCN3CCOCC3)C2c2ccccn2)cnn1-c1ccccc1 (stereo not given) do in these assays?
ELG1 genotoxic: inconclusive; SMN2 splice enh: -27%; NPC1 promoter act: -10%; FLuc modulator: 17µM*; Rab9 prom act: -17%

Results for COc1ccccc1OCc1nc2ccccc2[nH]1 ?
ELG1 genotoxic: inconclusive; SMN2 splice enh: 11µM*; NPC1 promoter act: 2.5µM*; FLuc modulator: 11µM*; Rab9 prom act: 2µM*

How did COC(=O)C1=C(O)/C(=C\c2ccc(OCC(=O)Nc3ccccc3)cc2)N=C1C do in these assays?
ELG1 genotoxic: 3%; NPC1 promoter act: -2%; FLuc modulator: 24µM*; Rab9 prom act: -2%

Results for CCOC(=O)c1ccccc1NC(=O)N1CCC(CN2CCCCC2)CC1 ?
FLuc modulator: 1%

How did O=C(Nc1nc(-c2ccc(-c3ccccc3)cc2)cs1)C1=COCCO1 do in these assays?
ELG1 genotoxic: 17%; SMN2 splice enh: -21%; NPC1 promoter act: -2%; FLuc modulator: inconclusive; Rab9 prom act: -6%

What do the screens show for `O=C(CSc1nc2cc(Cl)ccc2o1)N1CCOCC1`?
ELG1 genotoxic: 4%; SMN2 splice enh: 20%; NPC1 promoter act: 3%; FLuc modulator: -5%; Rab9 prom act: 1%

How did Cc1ccc2nc(-c3ccccc3N)[nH]c2c1 do in these assays?
ELG1 genotoxic: 1.2µM*; SMN2 splice enh: 7.1µM*; NPC1 promoter act: 1.1µM*; FLuc modulator: 0.76µM*; Rab9 prom act: 0.5µM*

Results for O=C(Nc1nnc(SCC(=O)N2CCCCC2)s1)c1ccccc1F ?
ELG1 genotoxic: 10%; NPC1 promoter act: 12%; FLuc modulator: 24µM*; Rab9 prom act: 17%

What do the screens show for `COc1ccc(O)c(/C=N/N=C2/C(=O)Nc3ccccc32)c1`?
ELG1 genotoxic: 5%; SMN2 splice enh: -4%; NPC1 promoter act: -2%; FLuc modulator: 4.8µM*; Rab9 prom act: 1%

Results for CC(/C=N/NC(=O)c1cccc([N+](=O)[O-])c1)=C\c1ccccc1 ?
ELG1 genotoxic: 9%; SMN2 splice enh: -2%; NPC1 promoter act: inconclusive; FLuc modulator: -13%; Rab9 prom act: 21%

Results for CCc1ccccc1NC(=O)CSc1nc2c(oc3ccccc32)c(=O)n1C ?
SMN2 splice enh: -9%; FLuc modulator: 1%

How did NNC(=O)c1cccc(COc2ccccc2Br)c1 do in these assays?
ELG1 genotoxic: inconclusive; SMN2 splice enh: 13µM*; NPC1 promoter act: 0.35µM*; FLuc modulator: 7.6µM*; Rab9 prom act: 0.89µM*

Results for CC(C)(C)c1cc(NC(=O)CSc2nncs2)n(-c2ccccc2)n1 ?
ELG1 genotoxic: -3%; SMN2 splice enh: -12%; NPC1 promoter act: 1%; FLuc modulator: 1%; Rab9 prom act: 0%

What do the screens show for `CCOC(=O)c1nn(-c2ccc(C)cc2)c(=O)cc1OCC(=O)Nc1cccc(C)c1`?
ELG1 genotoxic: 0%; NPC1 promoter act: 2%; FLuc modulator: -1%; Rab9 prom act: -6%

How did COc1ccc(C(=O)O/N=C(\N)c2ccccc2)c(OC)c1 do in these assays?
ELG1 genotoxic: inconclusive; SMN2 splice enh: 3.2µM*; NPC1 promoter act: 3.2µM*; FLuc modulator: 1.7µM*; Rab9 prom act: inconclusive

Results for Cc1c(S(=O)(=O)N(C)C2CCCCC2)c(=O)n(C)c(=O)n1C ?
ELG1 genotoxic: -4%; NPC1 promoter act: -2%; FLuc modulator: 0%; Rab9 prom act: -1%

Results for Oc1ccc(-c2nnc(SCC3CCCCC3)o2)cc1 ?
ELG1 genotoxic: inconclusive; SMN2 splice enh: inconclusive; NPC1 promoter act: 3.2µM*; FLuc modulator: 15µM*; Rab9 prom act: 2.8µM*

How did CC(C)(C)c1ccc(SCCc2ccccn2)cc1 do in these assays?
ELG1 genotoxic: inconclusive; NPC1 promoter act: 2.2µM*; FLuc modulator: 3.8µM*; Rab9 prom act: 3.2µM*

How did Cc1cc(=O)oc2cc(OCC(=O)OCC(=O)Nc3c(C)n(C)n(-c4ccccc4)c3=O)ccc12 do in these assays?
ELG1 genotoxic: 0%; SMN2 splice enh: 14%; NPC1 promoter act: -2%; FLuc modulator: 0%; Rab9 prom act: 3%

Results for Cc1noc(NS(=O)(=O)c2ccc(N/C=C/C(=O)c3ccc(F)cc3)cc2)c1C ?
ELG1 genotoxic: -5%; SMN2 splice enh: -27%; NPC1 promoter act: 5%; FLuc modulator: 21µM*; Rab9 prom act: 17%
